TIM10 inh = growth inhibitors of TIM10 yeast strain | S. cerevisiae TIM10 strain growth, BacTiter-Glo luminescence, 24 h | inhibition, % at 10 µM | 330,000 compounds, 1.4% hits | AID 463195;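 active = inhibition of 40% or more at the single tested concentration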;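 also: wild-type TIM10 isogenic control strain grown at permissive 25 °C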
tim23-1 inh = growth inhibitors of tim23-1 mutant yeast | S. cerevisiae tim23-1 growth, BacTiter-Glo luminescence, 24 h | AID 463212 | inhibition, % at 20 µM | 330,000 compounds, 1.3% hits;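 active = growth inhibition of the mutant yeast at or above 50%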;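 also: temperature-sensitive mutant grown at 25 °C; plate controls were DMSO-treated mutant yeast for no effect and medium wells lacking yeast for full effect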
tim10-1 inh = inhibits growth of tim10-1 mutant yeast. S. cerevisiae tim10-1 ts strain growth, BacTiter-Glo, 24 h. inhibition, % at 20 µM. 330,000 compounds, 2.2% hits;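 active = inhibition of at least 40%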;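 also: mutant grown at 25 °C; 0% = DMSO wells with yeast and 100% = wells holding no yeast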
NALP3 yeast inh = inhibitors of NALP3 inflammasome in yeast | 330,000 compounds, 0.39% hits | Yeast reconstituted NLRP3/ASC/caspase-1, beta-gal luminescence, 24 h | inhibition, % at 10 µM;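 active = inhibition of 50% or more; inactive = inhibition below 50%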;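 also: plate controls were induced DMSO wells for no effect and uninduced yeast grown without galactose for full effect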
V-ATPase pH = regulators of yeast V-ATPase proton transport. S. cerevisiae, pHLuorin cytosolic pH fluorescence. response, % at 10 µM. 350,000 compounds, 0.37% hits; in the data active = response mostly above about 7.3%, no sharp cut-off; inactive = mostly below about 5.4%; also: actives read high
NALP1 yeast inh = NALP1 inhibition; S. cerevisiae NALP1/ASC/caspase-1 growth, X-gal OD620, 72 h; inhibition, % at 10 µM; 280,000 compounds, 0.61% hits; AID 2071; in the data active = inhibition mostly above about 24%, no sharp cut-off; inactive = mostly below about 32%
tim10-1 conf = confirmation of tim10-1 mutant yeast growth inhibitors; shares compounds with tim10-1 inh; S. cerevisiae tim10-1 ts strain growth, BacTiter-Glo, 24 h; inhibition, % at 20 µM; 7,400 compounds, 56% hits; AID 463213;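 active = inhibition of yeast growth at or above a set limit in either of two repeat tests at 20 µM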;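 also: tim10-1 mutant grown at permissive 25 °C to find synthetic lethal compounds; 0% = DMSO yeast wells and 100% = medium wells without yeast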
TIM10 conf = confirmation of TIM10 yeast growth inhibitors. AID 463215. shares compounds with TIM10 inh. inhibition, % at 10 µM. S. cerevisiae tim10 strain growth, BacTiter-Glo luminescence, 24 h. 4,600 compounds, 63% hits;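 active = inhibition of yeast growth at or above a set limit in either of two replicates at 10 µM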;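 also: this counterscreen used the strain with wild-type TIM10; 0% = yeast with DMSO and 100% = medium wells lacking yeast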
The depositor's hits bear a star; x = no result given. Only some compounds are listed: those with a hit (about 4.2% of all), similar ones and a draw of the others.

SMILES	TIM10 inh	tim23-1 inh	tim10-1 inh	NALP3 yeast inh	V-ATPase pH	NALP1 yeast inh	tim10-1 conf	TIM10 conf
CC(=O)c1ccc(OCc2cc(C(=O)N3CC[C@@H]4CCCC[C@H]4C3)no2)cc1	14	27	37	33	1	11	x	x
Cn1c(CNc2ccccc2)cc(=O)n(C)c1=O	6	12	6	10	3	15	x	x
C/C(=N\NC(=S)NCc1ccccc1)c1ccccc1	44*	31	47*	-10	1	16	44*	40*
CS(=O)(=O)c1ccc(C(=O)NC(Cc2ccccc2)c2ccccc2)cc1 (centres undefined)	6	20	11	18	-1	13	x	x
CSCCC(NC(=O)/C(=C/c1ccc2c(c1)OCO2)NC(=O)c1cccc([N+](=O)[O-])c1)C(=O)O (centres undefined)	7	6	8	12	3	11	x	x
Cc1cccc(C)c1NC(=O)CNC(=O)c1c(C)nn(C)c1Cl	-18	11	6	3	3	-17	x	x
OCC1CCCN(C(=S)NCCc2ccccc2)C1 (centres undefined)	5	4	5	9	-4	-2	x	x
COc1cc(C(=O)OCC(=O)c2cc(C)n(C)c2C)cc(OC)c1OC	45*	38	42*	2	-1	10	32	8
CC(CNC(=O)Cn1ccc(N)nc1=O)c1ccccc1 (centres undefined)	-3	10	-1	16	3	x	x	x
O=C(Nc1cccc(-c2nc3cccnc3s2)c1)c1ccco1	4	47	-63	33	0	4	x	x
Cc1cc(C(=O)COc2cccnc2[N+](=O)[O-])c(C)n1Cc1cccs1	0	-14	10	13	-1	-10	x	x
CCn1c(N2CCN(S(=O)(=O)c3ccccc3C(F)(F)F)CC2)nc2ccccc21	23	35	36	2	0	8	x	x
CSCc1c(C(=O)NC2CCCc3ccccc32)oc2ccccc12 (centres undefined)	41*	24	50*	16	-8	x	33*	-2
O=C(CC1Sc2ccccc2NC1=O)Nc1cccc(-c2nnc3n2CCCCC3)c1 (centres undefined)	-3	12	23	15	-2	x	x	x
CC12CN3CCN(CC(C3)/C1=N\N=C1/C3CN4CCN(C3)CC1(C)C4)C2	7	6	9	18	-3	30	x	x
COCCCNC(=O)c1ccc2c3c(onc13)-c1ccccc1C2=O	43*	44	53*	38	7	6	42*	41*
Cc1cc(C)c2c(=O)n(CC(=O)Nc3ccc(Cl)cc3)sc2n1	86*	18	91*	21	-1	x	93*	96*
O=C1N/C(=C\c2ccc(O)cc2)C(=O)c2ccccc21	48*	40	55*	7	-1	5	42*	36*
COC(=O)C1CCN(C(=O)c2sc3nc(-c4ccc(F)cc4)cn3c2C)CC1	55*	40	70*	4	-1	x	64*	35*
CC(C)(C)c1ccccc1NC(=S)NC1CCCCC1	45*	37	43*	28	0	8	20	32*
O=C(CN(C(=O)C1COc2ccccc2O1)c1ccccc1)NCC1CCCO1 (centres undefined)	16	19	18	9	-6	-6	x	x
Cc1ccc(NC(=O)c2ccc3ccccc3n2)nc1	70*	43	52*	-2	6	26	36*	74*
Cc1ccc(S(=O)(=O)CCC(=O)c2ccc(O)cc2O)cc1	55*	48	54*	-22	-1	-67	47*	50*
COc1ccc(CCNC(=O)c2nnn(CC(=O)Nc3c(C)cc(C)cc3C)c2N)cc1OC	4	6	-13	-6	1	-6	x	x
Cc1cccn2c(CN(C)CC3CCCCO3)c(C(=O)N3CCCCC3)nc12 (centres undefined)	-6	8	10	3	0	-10	x	x
SMILES	TIM10 inh	tim23-1 inh	tim10-1 inh	NALP3 yeast inh	V-ATPase pH	NALP1 yeast inh	tim10-1 conf	TIM10 conf
C=CC[C@]12CC=CC(=O)[C@@]1(O)O[C@H](c1ccc(OC)c(OC)c1)[C@H]2C	42*	47	50*	21	1	x	38*	43*
CC(C)C(=O)Nc1ccc(COc2ccccc2CN(Cc2ccccc2)C(=O)OC(C)(C)C)cc1	x	x	x	x	-1	x	x	x
C[C@@H](C(=O)NCc1ccccn1)[C@H]1C[C@]1(C)[C@H](NC(=O)OCc1ccccc1)c1ccccc1	22	17	30	0	1	17	x	x
CCOc1cc(C=NN=C2c3ccccc3-c3ccccc32)ccc1O	x	x	x	x	6	x	x	x
CCOc1cc(/C=C/C(=O)c2ccc(C)cc2)ccc1OCC(=O)N(C)C	45*	43	50*	10	-1	25	35*	-27
O=C(NCCN1CCCC1)c1ccc(Cl)cc1Cl	0	5	7	8	-1	0	x	x
COc1ccc(/C=C2\CCc3ccccc3C2=O)cc1Cn1cccn1	42*	36	43*	34	-6	11	40*	13
CCOC(=O)Cc1csc(Nc2ccc(Cl)cc2)n1	48*	40	52*	-52	0	5	41*	36*
CN(C)S(=O)(=O)Oc1ccsc1C(=O)Nc1cccc(Cl)c1	22	26	31	24	1	4	x	x
COC(=O)/C(=C\c1ccc([N+](=O)[O-])o1)NC(=O)c1ccccc1	44*	6	45*	-6	-2	-9	40*	32*
COc1cc(/C=C2\SC(c3ccc(C)cc3)=NC2=O)ccc1O	46*	50	52*	18	4	1	31*	43*
C(=N\n1cnnc1)/c1cccc(Oc2ccccc2)c1	3	2	31	-6	-1	5	x	x
Cc1ccc(NC(=O)Cn2sc3nc(C)cc(C)c3c2=O)c(Cl)c1	81*	15	86*	18	-3	-19	92*	96*
CC1CCN(S(=O)(=O)c2cc(Br)cc(C(=O)NC3=NCCS3)c2)CC1	41*	34	46*	-2	-2	4	32*	40*
Nc1cccc(S(=O)(=O)c2cccc(N)c2)c1	-7	14	11	14	2	9	x	x
O=C(Cc1c(F)cccc1Cl)N1CCOCC1	-3	6	3	9	4	-1	x	x
Cc1cc(C)c(S(=O)(=O)c2ccccc2C)c(OCC(C)(C)C)n1	23	40	29	-8	1	2	x	x
O=c1c2cnn(-c3ccccc3)c2ncn1CCc1ccccc1	19	3	-6	27	3	24	x	x
S=C(NCc1ccco1)Nc1ccc(Oc2ccccc2)cc1	46*	26	45*	30	-3	21	28	37*
O=C(NCc1ccccc1)NC1(C(=O)N2CCN(c3ncccn3)CC2)CCCCC1	10	10	5	23	-2	14	x	x
CCNC(=S)N/N=C(\C)c1ccc2ccccc2c1OC(F)F	56*	32	47*	28	3	10	-1	41*
N/C(=N\OC(=O)CCCOc1ccc(Cl)cc1Cl)c1ccncc1	43*	6	54*	11	0	4	30*	4
O=C(c1ccc(-c2ccc([N+](=O)[O-])cc2)o1)N1CCCCC1	40*	33	54*	-18	1	5	46*	25

Assay outcomes from PubChem BioAssay.
